# Test results from PubChem BioAssay.
# Calls of active or inactive are those of the source.
# Assays:
# [1] = biological target: Albumin (Bos taurus) (UniProt P02769); experiment: bovine serum albumin binders on microarray, profiling panel, artefact control for SMM control protein annotation, biochemical, small-molecule microarray, Alexa647 label, 635/667 nm fluorescence (AID 1118); settings: BSA-A647 binding, fluorescence 635 nm, higher = more signal;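 note: score merges 667 nm emission intensity and signal-to-noise per printed compound spot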
# [2] = small-molecule microarray binders of probe aXIP, primary screen, biochemical, NeuroSMM set, 635/667 nm fluorescence (AID 1119); settings: higher = more signal, called active from +8 up or from −8 down;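 note: probe is the protein aXip251-270 applied at 1 µg/mL to compound-printed slides; binding of probe to printed compounds measured as 667 nm fluorescence plus signal to noise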
# [3] = small-molecule binders of probe aNOTCH3, primary screen, biochemical, small-molecule microarray, 635/667 nm fluorescence (AID 1120); settings: higher = more signal;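 note: probe is a biotin-tagged antibody raised against NOTCH3 rather than NOTCH3 protein; score merges spot fluorescence near 667 nm with spot signal to noise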
# [4] = small-molecule binders of probe aNOTCH2, primary screen, biochemical, small-molecule microarray, 635/667 nm fluorescence (AID 1121); settings: higher = more signal;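 note: score merges feature fluorescence read at 667 nm with its signal to noise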
# [5] = biological target: Carbonic anhydrase 2 (Homo sapiens) (UniProt P00918); experiment: CAII small-molecule binders, profiling panel, biochemical, small-molecule microarray, Alexa647-labelled CAII (AID 1122); settings: CAII-A647 binding fluorescence, higher = more signal
# [6] = COS7 lysate on small-molecule microarray, probe aHis, 635 nm (AID 1123); settings: COS7 cell lysate, fluorescence, higher = more signal;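 note: z-score combines 667nm fluorescence intensity with signal-to-noise per printed compound spot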
# [7] = compound binding in COS7 lysate, probe aLAP1, primary screen, cell lysate, small-molecule microarray (AID 1124); settings: probe aLAP1, fluorescence, higher = more signal;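 note: lysate comes from COS7 cells expressing LAP1 and is applied at 0.3 µg/mL; score merges spot fluorescence near 667 nm with signal-to-noise over triplicate slides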
# [8] = test system: Sam68 (KHDRBS1); experiment: Sam68 small-molecule binders, primary screen, biochemical, small-molecule microarray, 635 nm fluorescence (AID 1125); settings: small-molecule microarray binding, higher = more signal;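 note: score merges 667 nm channel intensity with signal to noise over triplicate slides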
# [9] = test system: Chordin-like protein 2 (CHRDL2); experiment: CHRDL2 small-molecule binders, primary screen, biochemical, small-molecule microarray, 635 nm fluorescence (AID 1126); settings: small-molecule microarray binding, fluorescence 635 nm; higher = more signal;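 note: printed compound slides probed with Chrdl2 protein at 4 µg/mL for 1 h at 4 C; score merges 667 nm emission intensity with signal to noise over three replicate slides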
# [10] = biological target: Concanavalin-A (Canavalia ensiformis) (UniProt P02866); experiment: ConA small-molecule binders, primary screen, artefact control for SMM control protein annotation, biochemical, small-molecule microarray, Alexa647 label, 635 nm (AID 1127); settings: ConA-A647 binding fluorescence, higher = more signal;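 note: z combines 667 nm emission intensity with signal-to-noise across three replicate slides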
# Concanavalin-A (Canavalia ensiformis), sequence (P02866 whole entry, looked up): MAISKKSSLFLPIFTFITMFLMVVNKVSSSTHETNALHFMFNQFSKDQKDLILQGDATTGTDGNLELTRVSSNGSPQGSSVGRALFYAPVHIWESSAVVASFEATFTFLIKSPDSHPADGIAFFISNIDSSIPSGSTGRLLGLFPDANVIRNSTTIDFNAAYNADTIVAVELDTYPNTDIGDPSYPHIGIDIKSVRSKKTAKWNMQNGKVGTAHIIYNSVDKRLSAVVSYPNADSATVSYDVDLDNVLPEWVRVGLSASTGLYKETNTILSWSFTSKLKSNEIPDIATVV
# Albumin (Bos taurus), sequence (P02769 whole entry, looked up): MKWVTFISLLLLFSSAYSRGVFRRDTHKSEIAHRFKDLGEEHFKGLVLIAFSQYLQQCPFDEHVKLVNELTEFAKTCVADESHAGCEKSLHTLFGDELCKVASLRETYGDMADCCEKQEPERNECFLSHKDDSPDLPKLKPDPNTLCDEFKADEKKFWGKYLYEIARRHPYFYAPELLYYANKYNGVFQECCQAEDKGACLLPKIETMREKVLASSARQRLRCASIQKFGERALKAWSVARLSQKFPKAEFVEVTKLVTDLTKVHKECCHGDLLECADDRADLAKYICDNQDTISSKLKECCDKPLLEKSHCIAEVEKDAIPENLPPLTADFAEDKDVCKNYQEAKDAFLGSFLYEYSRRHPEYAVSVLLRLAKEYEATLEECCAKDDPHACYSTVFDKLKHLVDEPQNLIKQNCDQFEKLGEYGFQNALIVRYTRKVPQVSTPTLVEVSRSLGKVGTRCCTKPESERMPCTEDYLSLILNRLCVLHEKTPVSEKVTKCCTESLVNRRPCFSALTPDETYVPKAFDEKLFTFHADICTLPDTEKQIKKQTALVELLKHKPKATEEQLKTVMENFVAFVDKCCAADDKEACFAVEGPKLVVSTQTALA
SMILES,composite z-score [1],composite Z-score [2],composite z-score [3],composite z-score [4],composite z-score [5],composite z-score [6],composite z-score [7],composite z-score [8],composite z-score [9],composite z-score [10]
COc1ccc([Si](C)(C)[C@@H]2[C@@H](CC(=O)N(CCO)Cc3ccccc3)O[C@]3(C(=O)N(Cc4ccc(N5CCOC5=O)cc4)c4ccccc43)[C@H]2C)cc1,-0.697,0.516 (inactive),-0.063,-0.175,0.469,1.35,-0.211,0.951,0.697,1.08
COCCCNC(=O)[C@]1(Cc2ccccc2CN=[N+]=[N-])N=C(c2ccc(OCCCO)cc2)O[C@@H]1c1ccccc1CN=[N+]=[N-],0.864,0.701 (inactive),0.364,0.309,0.613,2.28,1.09,1.29,-0.0479,1
O=C1O[C@H](c2ccccc2)[C@H](c2ccccc2)N2[C@H]1[C@@H](C(=O)N1CCCCCCC1)[C@]1(C(=O)Nc3ccccc31)[C@H]2c1ccc(O)cc1,0.052,8.41 (active),2.34,1.24,0.764,4.65,1.65,1.31,1.71,1.17
O=C1C2C=CC(C(O)c3ccccn3)N(Nc3ccccc3)C2C(=O)N1c1ccccc1 (stereo not given),1.03,0.959 (inactive),-0.0026,-0.0995,0.824,0.696,-0.247,-0.419,-0.493,0.36
CO[C@H]1O[C@H](CO)[C@@H](OC(=O)c2ccc(Br)cc2)[C@@H]2OC(=O)[C@H](Cc3cccc(Br)c3)C/C=C/C[C@@H](Cc3cccc(Br)c3)C(=O)O[C@@H]12,0.695,0.528 (inactive),0.119,-0.0486,0.439,0.806,0.72,1.18,0.511,0.583
C[N+](C)(C)CCCC[C@@H]1NC(=O)[C@H]2C[C@@H](C(=O)NCCCCCCN)[C@@H](c3cccc(OCCO)c3)N2C1=O,0.149,0.514 (inactive),0.536,0.198,0.752,2.07,1.04,1.3,0.886,0.936
CCCCC(=C=CC[C@H](O)c1ccccc1OCCO)C[C@H](O)c1ccccn1,0.0165,-0.452 (inactive),0.0311,-0.164,0.557,-0.137,0.271,-0.0949,0.547,0.319
CC(C)(C)OC(=O)CC[C@@]1(C(=O)N2CCCCC2)N=C(c2ccc(OCCCO)cc2)O[C@@H]1c1ccccc1CN=[N+]=[N-],1.03,0.18 (inactive),0.359,0.13,0.597,2.99,0.639,1.29,-0.813,1.18
COC(=O)C(CC#Cc1ccc2c(c1)[C@]1(C(=O)N2)[C@H](c2ccc(O)cc2)N2[C@H](c3ccccc3)[C@H](c3ccccc3)OC(=O)[C@H]2[C@@H]1C(N)=O)C(=O)OC,-0.999,-0.421 (inactive),-0.256,-0.118,-0.669,-0.43,-0.404,-1.43,-2.25,-1.3
COC(=O)[C@@]1(Cc2ccc(F)cc2)[C@H]2c3cc(C(=O)N(C)C)n(Cc4ccc(C)c(F)c4F)c3C[C@H]2CN1C(=O)c1ccccc1,0.751,0.818 (inactive),0.243,0.0742,0.713,3.15,-0.0137,1.07,-0.991,0.879
COc1cccc(C)c1NC(=O)O[C@H]1[C@H](OC(=O)Nc2ccccc2)[C@H](OC(=O)Nc2ccccc2)[C@@H](OC)O[C@@H]1CO,0.958,-0.922 (inactive),-0.0647,0.0564,0.54,2.48,0.25,1.34,-1.05,1.17
COC(=O)[C@@]1(Cc2ccc(F)cc2)[C@@H]2[C@@H](CC(=O)[C@H]2CC(=O)C(=O)N2CCCC2)CN1C(=O)c1ccccc1,1.08,0.304 (inactive),0.506,0.239,0.603,3.17,0.552,1.3,-0.232,1.16
C=CC[C@@]1(C(=O)NCC(O)CO)N=C(c2ccc(OCCCO)cc2)O[C@@H]1c1ccccc1 (stereo not given in full),0.814,1.81 (inactive),0.13,-0.0028,0.797,3.84,0.595,1.22,-0.381,-0.237
COc1cc(C(O)C2C=CC3C(=O)NC(=O)C3N2Nc2ccc(Cl)cc2Cl)cc(OC)c1OC (stereo not given),0.254,-0.762 (inactive),0.454,0.0956,0.752,2.99,0.115,0.79,-0.0696,1.05
CCCNC(=O)[C@@]1(Sc2ccc(C)cc2)CC(=O)N(Cc2ccccc2)[C@@H]1c1ccc(CO)cc1I,-0.793,-0.163 (inactive),0.147,-0.115,0.405,0.644,1.01,0.827,0.678,0.082
C=C(COC)C(=O)CC[C@H](OC(=O)c1ccccc1-c1ccccc1C(=O)O)c1ccc(CO)o1,-0.701,0.403 (inactive),-0.203,-0.14,0.365,-0.264,0.134,0.807,0.55,0.332
C=CCOC(=O)[C@H]1[C@@H]2C(=O)O[C@@H](c3ccccc3)[C@@H](c3ccccc3)N2[C@@H](c2ccc(OCCOC(=O)[C@H]3C[C@H]4C(=O)N[C@@H](CCCCN(C)C)C(=O)N4[C@H]3c3ccc(O)cc3)cc2)[C@]12C(=O)Nc1ccccc12,-0.144,-0.168 (inactive),0.272,-0.185,0.415,1.48,0.0568,1.29,1.21,1.1

SMILES,composite z-score [1],composite Z-score [2],composite z-score [3],composite z-score [4],composite z-score [5],composite z-score [6],composite z-score [7],composite z-score [8],composite z-score [9],composite z-score [10]
O=C1CSC(c2cccc([N+](=O)[O-])c2)N1c1ccccc1 (stereo not given),0.0623,0.0045 (inactive),-0.0647,-0.172,0.153,0.523,0.537,0.557,0.286,0.612
C[C@]12C(=O)N(CCCCCO)[C@@H]3C(=O)N(c4ccc(Cl)cc4)CC=CC31O[C@@H]1/C=C\CCCOC(=O)C12 (stereo not given in full),0.153,0.312 (inactive),-0.376,-0.14,-0.247,-0.947,-0.615,-0.698,-1.12,-1.02
CC(C)c1ccc(NN2C(C(O)c3ccccn3)C=CC3C(=O)N(c4ccccc4)C(=O)C32)cc1 (stereo not given),0.835,-0.232 (inactive),0.447,0.142,0.808,2.92,0.881,1.32,-0.159,1.1
COCC1=C([C@H](O)CCc2ccccc2)[C@H](CO)[C@@H]2C(=O)N(C)C(=O)[C@@H]2C1,0.218,-0.222 (inactive),0.0893,-0.0502,0.426,-0.0175,0.0165,0.322,0.758,-0.0605
CC1CC/C=C\[C@H]2OC34C=CCN(c5ccc(Cl)cc5)C(=O)[C@H]3N(C(CO)C(C)C)C(=O)[C@]4(C)C2C(=O)O1 (stereo not given in full),0.788,-0.0965 (inactive),-0.28,-0.174,0.859,0.253,0.438,-0.932,-0.169,-0.983
CN1C(=O)C2C=CC(C(O)c3cccc4ccccc34)N(NC(=O)OC(C)(C)C)C2C1=O (stereo not given),1,0.58 (inactive),0.479,0.385,0.752,2.95,1.57,1.3,-0.705,1.17
COc1ccc([Si](C)(C)[C@H]2[C@H](CCO)O[C@@]3(C(=O)N(Cc4cccc(N5CCOC5=O)c4)c4ccccc43)[C@@H]2C)cc1,0.688,0.207 (inactive),0.0203,-0.0942,0.281,1.04,-0.15,0.996,-0.0894,1.1
O=C(O)[C@@]1(Cc2ccccc2)COC(c2ccc(OCCCO)cc2)=N1,-0.584,0.133 (inactive),-0.197,-0.135,0.844,0.502,-0.131,-0.21,-0.675,-0.115
COCCOC(=O)N1C(=O)[C@@]2(c3cc(C#Cc4ccc(OC)cc4)ccc31)[C@H](C(=O)N1CCc3cc(OC)c(OC)cc3C1)[C@H]1C(=O)O[C@H](c3ccccc3)[C@H](c3ccccc3)N1[C@@H]2c1ccc(O)cc1,-0.237,-0.0164 (inactive),0.436,0.357,0.282,0.853,0.844,1.28,0.805,1.16
COc1ccccc1CN1C(=O)c2ccccc2[C@@]2(Cc3ccccc3N(C3CC3)C2=O)[C@@H]1c1ccc(CO)cc1,0.0999,0.794 (inactive),-0.15,-0.112,0.669,0.165,-0.978,-0.557,-0.39,0.107
COc1ccc([Si](C)(C)[C@H]2[C@H](CC(=O)N3CCC[C@H]3CO)O[C@@]3(C(=O)N(Cc4ccc(N5C(=O)c6cccc7cccc5c67)cc4)c4ccccc43)[C@@H]2C)cc1,0.121,0.829 (inactive),0.171,-0.146,0.409,1.23,0.206,1.29,0.634,1.13
C=CCOC(=O)[C@@H]1[C@H]2C(=O)O[C@H](c3ccccc3)[C@H](c3ccccc3)N2[C@H](c2ccc(OCCOC(=O)[C@@H]3C[C@@H]4C(=O)N[C@@H](CCCCNC(C)=O)C(=O)N4[C@@H]3c3ccc(O)cc3)cc2)[C@@]12C(=O)Nc1ccc(I)cc12,-0.427,1.48 (inactive),0.844,-0.0458,0.5,1.86,0.705,1.29,0.986,1.15
C=CCC(OC(C)=O)[C@@H]1[C@@H](N(Cc2cccc3ccccc23)C(=O)Cc2ccc(F)cc2)c2cc(OCCCO)ccc2N1C(=O)Cc1ccc(OC)cc1 (stereo not given in full),0.006,-0.328 (inactive),-0.0454,-0.119,0.191,-0.0343,-0.238,0.191,0.0157,1.03
OCc1ccc(-c2cc[n+](Cc3cccc(OC(F)(F)F)c3)cc2)cc1,0.503,0.372 (inactive),0.11,-0.0254,0.894,0.813,1.08,0.981,1.49,1.08
C=CCOc1ccc([C@@H]2CC=C(C(=O)OCC)[C@H](c3cccc(Br)c3)N2S(=O)(=O)c2ccc(C)cc2)cc1,0.64,0.0809 (inactive),0.032,-0.0784,-0.125,0.491,0.11,0.099,0.314,0.709
C=C(/C(=C/C[C@@H](OC(=O)c1ccncc1)c1ccccc1OCCO)c1cnc2ccccc2c1)C(C)C,0.635,0.718 (inactive),0.306,0.0002,0.935,1.5,0.497,1.3,1.45,1.19
